Each structure is given as a SMILES string. About 79,000 compounds went through this panel and 15% of them were active in at least one assay; those are over-represented in the sample as a whole. Values without a mark were called inactive. Calls of active or inactive are those of the source. Cut-off read from the data, not from the text of the source: active = growth inhibition above about 70%; inactive = the rest.

The test in a line: NCI Yeast Anticancer Drug Screen. Data for the sgs1 mgt1 strain (AID 161).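 Note: 0% = growth of cultures given vehicle only.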 Conditions: S. cerevisiae sgs1 mgt1 strain, at 50.0 µM, stronger effect = higher value. Here is the method: Growth inhibition of yeast strains with defined genetic alterations is measured as a screen for potential anti-cancer activity. Selected strains with alterations in DNA damage repair or cell cycle control were exposed to compounds and growth inhibition was measured relative to vehicle treated controls. The strain used in this assay is sgs1 mgt1
As for `O=c1[nH]cnc2c1ncn2CCCCO`, the growth inhibition is 1.6%.

Consider `CN=C1c2ccccc2C(=O)c2c1c(O)n(C)c2O`, for which the growth inhibition was 0.9%.

Turning to `CCCCCCCCCCCCOc1ccc(Br)cc1`, the growth inhibition is 19%.

In the case of `CCCCCCC(C)Oc1ccccc1Cl` (stereo not given), the growth inhibition was 7.9%.

Consider `CC1=C(C(=O)O)C(C)CC(=O)N1` (stereo not given), for which the growth inhibition is -8.25%.

On to `CCCCCCCCCCCCCCCCn1/c(=N\N=O)sc2ccccc21`, for which the growth inhibition was -8.4%.

`NC1C(=O)Nc2ccccc21` (stereo not given): the growth inhibition was -5.75%.

Turning to `COc1cc(=O)n(-c2ccccc2)nc1C#N`, the growth inhibition is 1.35%.

`Cc1ccc2[nH]c(=S)[nH]c(=S)c2c1`: the growth inhibition was 13.2%.

For `NC(=O)C(Br)Cc1cccc(Cl)c1` (stereo not given), the growth inhibition was 13.4%.

On to `COC(=O)NC(=O)CCC(=O)O`, for which the growth inhibition was 0.95%.

As to `CC(C)NC(=O)C(C(C)C)C(C)(C)C` (stereo not given), the growth inhibition is 1.35%.

Consider `CC1(C)CC2=C(SC3C=CC=CC3N2)C(=O)C1C(=O)C(N)=O` (stereo not given), for which the growth inhibition is -5.05%.

For `c1ccc2c[n+]3cc4ccccc4cc3cc2c1`, the growth inhibition is 53.7%.

Take `CC(C)(C)c1c(C#N)nnc2cc(-c3ccccc3)nn12`: the growth inhibition is 21.9%.

Turning to `C=CCc1ccc(OC(=O)Nc2ccc(S(=O)(=O)N(C)C)cc2)c(OC)c1`, the growth inhibition is 22.8%.

`O=C(NC(=S)Nc1ccc(Cl)cc1C(=O)c1ccccc1)c1ccc(Cl)cc1Cl`: the growth inhibition is -8.45%.

Turning to `CCCCCOC(=O)c1cc2ccccc2cc1O`, the growth inhibition was -8.95%.

`c1ccc(C[P+]2(c3ccccc3)c3ccccc3-c3ccccc32)cc1`: the growth inhibition was -11.2%.

With `CN(C)c1ccc(C=C2C(=O)OC(C)(C)OC2=O)cc1Br`, the growth inhibition was -4.1%.

Consider `N#CCCC(CC#N)N1CCN(C(CC#N)CCC#N)CC1` (stereo not given), for which the growth inhibition was -11.8%.

`COc1ccc2c(c1)c(CO)c(CO)c[n+]2[O-]`: the growth inhibition is 16%.

Take `CCC(C)OC(=Nc1ccccc1)c1ccccc1` (stereo not given): the growth inhibition was -4.5%.

Consider `COc1c(C)cc2c(C(C)C)c(O)c(O)c(C=O)c2c1O`, for which the growth inhibition is 80.5% (active).

Consider `CCCCN1C(=O)C(NC(C)=O)C1COC(C)(C)C` (stereo not given), for which the growth inhibition was -28.4%.

For `C=CC12CCC(CC1)n1c(=O)n(C)c(=O)n12`, the growth inhibition is -11.4%.

In the case of `COc1ccc(C(=O)Nc2ccn(CCOC(=O)c3ccc(OC)cc3)c(=O)n2)cc1`, the growth inhibition was -3.1%.

For `CCCCCCCC(=O)OC(CC)CCCC` (stereo not given), the growth inhibition was 1.5%.

In the case of `COC(=O)c1cc(-c2ccccc2)c2c(=O)n(-c3ccccc3)[nH]c2n1`, the growth inhibition was 20.5%.

As to `Cc1ccc2c(c1)N=C(Nc1ccccc1)N=S2(C)=O` (stereo not given), the growth inhibition is 0.45%.

With `CCCCCCCCCCCCCCCCc1ccc(CCCC(=O)O)cc1`, the growth inhibition was -13.3%.

As for `CC(=O)C(CCCCCCCCCCC(C(C)=O)C(C)=O)C(C)=O`, the growth inhibition is -5.05%.

Consider `OC(C/C(=N\Nc1ccccc1)c1ccc(Br)cc1)(C(F)(F)F)C(F)(F)F`, for which the growth inhibition is 88.8% (active).

`COc1cccc(/C=C2\SC(=S)N(/C=C3\C(=O)Oc4ccccc4C3=O)C2=O)c1O`: the growth inhibition is 59%.

`C/C(=C\c1ccc(OCCN2CCOCC2)cc1)c1ccc2c(c1)C(C)(C)CCC2(C)C`: the growth inhibition is 16.1%.

For `Cc1cccc(-n2c(CC#N)n[nH]c2=S)c1`, the growth inhibition was -0.4%.

Take `O=c1[nH]c2cc(Br)c(Br)cc2c2ccc(Br)cc12`: the growth inhibition is 13.7%.

For `Cc1ccc(CN(C)N=Nc2ccc(C#N)cc2)cc1`, the growth inhibition is 45.6%.

Regarding `Cc1[nH]c2ccc(-c3ccccc3)cc2c1CC(=O)O`, the growth inhibition is 47.7%.

Consider `CC12CCC(Cl)(CC1O)C2(C)C` (stereo not given), for which the growth inhibition was 1.15%.

The values above are taken from PubChem BioAssay (NCI).
